Targets with a hit are over-represented here; the source holds about 8,800 in all. About 0.5% of all pairs of compound and target were hits. Unmarked numbers belong to inactive results.
Legend:
Test in all cases: log2 fold change, soluble protein after heating vs DMSO (PISA); higher = thermal stabilisation; K562 lysate, 10 uM; active = over 0.2 and 3.5 SD of the protein, either way, in both replicates (recomputed)
erlotinib = compound: C#Cc1cccc(Nc2ncnc3cc(OCCOC)c(OCCOC)cc23)c1 [erlotinib]
Outline: (§1)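 K562 pellets were dounce-homogenised in PBS pH 7.4 with 1 mM MgCl2, and the crude extract at 1 mg/mL protein was treated with 10 μM compound for 30 min. Aliquots were heated for 3 min across 48°C-58°C, pooled, and brought to 0.5% NP-40 at 4°C; soluble protein was the supernatant after 21,000xg for 90 min. Soluble protein was quantified by TMTpro 16plex LC-MS/MS with channel sums equalised, and reported as log2 fold change in thermal stability against DMSO controls, with values from duplicates.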

[1] = compound: C/C(=N\NC(=O)C1=CC(=CC=C1)S(=O)(=O)N2CCOCC2)/C3=C(C=CC(=C3)Cl)O
Outline: as §1

[2] = compound: C1=CC(=CC=C1C2=NC3=C(N2)C=C(C=C3)C(=O)N)OC4=CC=C(C=C4)Cl
Outline: as §1

[3] = compound: C1=CC2=C(C=CC(=C2)/C=C\3/C(=O)NC(=NCC4=CC=CS4)S3)N=C1
Outline: as §1

[4] = compound: C1=CC2=NC=CN=C2C=C1/C=C/3\C(=O)NC(=O)S3
Outline: as §1

[5] = compound: C1=CC=C(C=C1)C2=NC(=C(N2)C3=CC=NC=C3)C4=CC(=C(C=C4)Cl)O
Outline: as §1

[6] = compound: C1=CC=C2C(=C1)C3=NNC4=CC=CC(=C43)C2=O
Outline: as §1

[7] = compound: C1CCN(C1)C(=O)NC2=CC=CC(=C2)NC3=NC=C(C(=N3)NCCC4=CN=CN4)Br
Outline: as §1

[8] = compound: C1CN(CCC1(CC2=CC=C(C=C2)Cl)N)C3=NC=NC4=C3C=CN4
Outline: as §1

IRAK-1-4 Inhibitor I = compound: C1COCCN1CCN2C3=CC=CC=C3N=C2NC(=O)C4=CC(=CC=C4)[N+](=O)[O-] [IRAK-1-4 Inhibitor I]
Outline: as §1

ibrutinib = compound: C=CC(=O)N1CCC[C@@H](n2nc(-c3ccc(Oc4ccccc4)cc3)c3c(N)ncnc32)C1 [ibrutinib]
Outline: as §1

[9] = compound: CC(=O)c1cnc2ccc(-c3cc(Cl)c(O)c(Cl)c3)nc2c1N[C@H]1CC[C@H](CN(C)C)CC1
Outline: as §1

ralimetinib = compound: CC(C)(C)Cn1c(N)nc2ccc(-c3[nH]c(C(C)(C)C)nc3-c3ccc(F)cc3)nc21 [ralimetinib]
Outline: as §1

[10] = compound: CC(C)(O)CC(=O)NCCn1ccc2ncnc(Nc3ccc(Oc4cccc(C(F)(F)F)c4)c(Cl)c3)c21
Outline: as §1

[11] = compound: CC(C)C1=C2N=C(C=C(N2N=C1)NCC3=CC=CC=C3)NCCCCCCN
Outline: as §1

[12] = compound: CC1=C(C(CC(=O)N1)C2=CC=C(C=C2)C(F)(F)F)C(=O)NC3=C(C=C4C(=C3)C=NN4)F
Outline: as §1

[13] = compound: CC1=C(C2=C(C=C1)C(=O)C3=CC=CC=C3N2CCCN)C
Outline: as §1

[14] = compound: CC1=C(C=C(C=C1)NC(=O)C2=CC(=CC=C2)C(C)(C)C#N)NC3=CC4=C(C=C3)N=CN(C4=O)C
Outline: as §1

[15] = compound: CC1=C(C=C(C=C1)NC(=O)C2=CC(=CC=C2)N(C)C)NC(=O)C3=CC=C(C=C3)O
Outline: as §1

[16] = compound: CC1=CC=C(C=C1)SC2=C3C=C(SC3=CN=C2)C(=O)N
Outline: as §1

Chain of UniProt Q9Y5Q8 (Q9Y5Q8 whole entry, looked up): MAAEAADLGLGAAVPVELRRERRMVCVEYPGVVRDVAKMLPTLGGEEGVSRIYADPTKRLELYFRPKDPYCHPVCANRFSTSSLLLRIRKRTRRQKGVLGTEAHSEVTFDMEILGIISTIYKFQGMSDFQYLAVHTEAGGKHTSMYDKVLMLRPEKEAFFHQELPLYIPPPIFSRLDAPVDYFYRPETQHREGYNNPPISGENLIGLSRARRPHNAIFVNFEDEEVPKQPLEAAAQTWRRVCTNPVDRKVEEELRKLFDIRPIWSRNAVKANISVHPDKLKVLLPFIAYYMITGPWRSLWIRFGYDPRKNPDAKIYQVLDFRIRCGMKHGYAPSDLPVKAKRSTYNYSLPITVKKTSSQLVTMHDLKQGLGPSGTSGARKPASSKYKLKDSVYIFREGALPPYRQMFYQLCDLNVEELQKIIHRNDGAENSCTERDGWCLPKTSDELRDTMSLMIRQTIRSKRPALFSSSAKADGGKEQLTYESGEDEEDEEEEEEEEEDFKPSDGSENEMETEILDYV
Chain of UniProt Q9NVX0 (Q9NVX0 whole entry, looked up): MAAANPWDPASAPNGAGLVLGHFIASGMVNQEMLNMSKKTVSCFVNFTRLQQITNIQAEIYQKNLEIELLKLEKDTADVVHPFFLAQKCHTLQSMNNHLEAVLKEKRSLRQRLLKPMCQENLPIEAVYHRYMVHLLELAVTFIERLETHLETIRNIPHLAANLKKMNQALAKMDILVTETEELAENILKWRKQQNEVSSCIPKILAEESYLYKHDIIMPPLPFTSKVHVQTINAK
Chain of UniProt Q9H1B7 (Q9H1B7 whole entry, looked up): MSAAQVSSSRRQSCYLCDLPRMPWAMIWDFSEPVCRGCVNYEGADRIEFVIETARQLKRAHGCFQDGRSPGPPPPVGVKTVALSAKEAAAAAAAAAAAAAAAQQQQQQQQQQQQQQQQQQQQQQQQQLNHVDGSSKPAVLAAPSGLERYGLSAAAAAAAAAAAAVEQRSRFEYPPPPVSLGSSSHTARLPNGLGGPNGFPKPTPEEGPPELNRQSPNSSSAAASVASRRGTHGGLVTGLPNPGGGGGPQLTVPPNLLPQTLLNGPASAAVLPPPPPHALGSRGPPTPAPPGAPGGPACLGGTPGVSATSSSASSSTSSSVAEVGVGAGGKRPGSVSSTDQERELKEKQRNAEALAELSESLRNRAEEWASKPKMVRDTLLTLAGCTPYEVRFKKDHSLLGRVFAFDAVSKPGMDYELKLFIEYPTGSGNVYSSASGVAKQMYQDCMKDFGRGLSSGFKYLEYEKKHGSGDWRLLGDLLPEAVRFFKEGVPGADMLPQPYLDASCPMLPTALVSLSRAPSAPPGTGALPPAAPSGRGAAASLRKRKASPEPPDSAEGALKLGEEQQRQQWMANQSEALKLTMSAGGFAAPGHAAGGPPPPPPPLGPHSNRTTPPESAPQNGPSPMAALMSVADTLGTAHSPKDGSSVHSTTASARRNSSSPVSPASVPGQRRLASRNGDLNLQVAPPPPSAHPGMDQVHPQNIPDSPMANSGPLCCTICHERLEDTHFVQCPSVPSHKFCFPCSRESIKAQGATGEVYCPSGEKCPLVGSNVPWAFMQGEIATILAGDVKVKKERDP
Chain of UniProt Q8IY47 (Q8IY47 whole entry, looked up): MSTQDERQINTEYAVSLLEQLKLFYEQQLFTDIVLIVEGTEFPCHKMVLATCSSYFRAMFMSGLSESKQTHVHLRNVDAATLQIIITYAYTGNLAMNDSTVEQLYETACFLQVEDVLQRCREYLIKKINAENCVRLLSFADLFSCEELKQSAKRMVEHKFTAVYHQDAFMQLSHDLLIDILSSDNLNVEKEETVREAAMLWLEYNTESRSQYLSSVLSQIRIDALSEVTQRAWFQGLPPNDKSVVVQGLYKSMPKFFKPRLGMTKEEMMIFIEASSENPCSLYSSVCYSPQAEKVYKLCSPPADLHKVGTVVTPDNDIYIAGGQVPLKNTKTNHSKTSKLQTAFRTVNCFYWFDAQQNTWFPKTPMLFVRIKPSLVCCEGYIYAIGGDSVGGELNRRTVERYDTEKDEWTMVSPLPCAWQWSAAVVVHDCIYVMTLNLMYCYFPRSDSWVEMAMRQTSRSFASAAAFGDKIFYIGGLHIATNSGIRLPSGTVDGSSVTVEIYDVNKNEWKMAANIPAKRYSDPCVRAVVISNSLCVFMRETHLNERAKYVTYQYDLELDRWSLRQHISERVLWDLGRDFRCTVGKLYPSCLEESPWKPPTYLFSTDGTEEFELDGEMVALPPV
Chain of UniProt Q13322 (Q13322 whole entry, looked up): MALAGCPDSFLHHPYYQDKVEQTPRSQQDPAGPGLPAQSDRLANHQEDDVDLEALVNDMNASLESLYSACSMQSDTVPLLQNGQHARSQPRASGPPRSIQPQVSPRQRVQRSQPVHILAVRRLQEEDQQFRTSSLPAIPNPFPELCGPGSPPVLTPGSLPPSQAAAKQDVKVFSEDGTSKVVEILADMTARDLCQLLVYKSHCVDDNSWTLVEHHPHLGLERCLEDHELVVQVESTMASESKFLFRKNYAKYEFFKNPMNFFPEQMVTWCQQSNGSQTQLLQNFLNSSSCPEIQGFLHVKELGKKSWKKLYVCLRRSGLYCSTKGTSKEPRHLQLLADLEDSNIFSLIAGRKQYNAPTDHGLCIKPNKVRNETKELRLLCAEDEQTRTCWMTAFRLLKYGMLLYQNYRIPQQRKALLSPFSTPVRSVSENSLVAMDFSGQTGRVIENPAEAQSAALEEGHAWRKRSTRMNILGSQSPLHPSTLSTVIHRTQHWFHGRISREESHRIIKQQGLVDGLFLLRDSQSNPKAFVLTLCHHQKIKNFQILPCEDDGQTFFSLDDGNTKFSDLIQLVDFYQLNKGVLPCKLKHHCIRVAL
Chain of UniProt Q27J81 (Q27J81 whole entry, looked up): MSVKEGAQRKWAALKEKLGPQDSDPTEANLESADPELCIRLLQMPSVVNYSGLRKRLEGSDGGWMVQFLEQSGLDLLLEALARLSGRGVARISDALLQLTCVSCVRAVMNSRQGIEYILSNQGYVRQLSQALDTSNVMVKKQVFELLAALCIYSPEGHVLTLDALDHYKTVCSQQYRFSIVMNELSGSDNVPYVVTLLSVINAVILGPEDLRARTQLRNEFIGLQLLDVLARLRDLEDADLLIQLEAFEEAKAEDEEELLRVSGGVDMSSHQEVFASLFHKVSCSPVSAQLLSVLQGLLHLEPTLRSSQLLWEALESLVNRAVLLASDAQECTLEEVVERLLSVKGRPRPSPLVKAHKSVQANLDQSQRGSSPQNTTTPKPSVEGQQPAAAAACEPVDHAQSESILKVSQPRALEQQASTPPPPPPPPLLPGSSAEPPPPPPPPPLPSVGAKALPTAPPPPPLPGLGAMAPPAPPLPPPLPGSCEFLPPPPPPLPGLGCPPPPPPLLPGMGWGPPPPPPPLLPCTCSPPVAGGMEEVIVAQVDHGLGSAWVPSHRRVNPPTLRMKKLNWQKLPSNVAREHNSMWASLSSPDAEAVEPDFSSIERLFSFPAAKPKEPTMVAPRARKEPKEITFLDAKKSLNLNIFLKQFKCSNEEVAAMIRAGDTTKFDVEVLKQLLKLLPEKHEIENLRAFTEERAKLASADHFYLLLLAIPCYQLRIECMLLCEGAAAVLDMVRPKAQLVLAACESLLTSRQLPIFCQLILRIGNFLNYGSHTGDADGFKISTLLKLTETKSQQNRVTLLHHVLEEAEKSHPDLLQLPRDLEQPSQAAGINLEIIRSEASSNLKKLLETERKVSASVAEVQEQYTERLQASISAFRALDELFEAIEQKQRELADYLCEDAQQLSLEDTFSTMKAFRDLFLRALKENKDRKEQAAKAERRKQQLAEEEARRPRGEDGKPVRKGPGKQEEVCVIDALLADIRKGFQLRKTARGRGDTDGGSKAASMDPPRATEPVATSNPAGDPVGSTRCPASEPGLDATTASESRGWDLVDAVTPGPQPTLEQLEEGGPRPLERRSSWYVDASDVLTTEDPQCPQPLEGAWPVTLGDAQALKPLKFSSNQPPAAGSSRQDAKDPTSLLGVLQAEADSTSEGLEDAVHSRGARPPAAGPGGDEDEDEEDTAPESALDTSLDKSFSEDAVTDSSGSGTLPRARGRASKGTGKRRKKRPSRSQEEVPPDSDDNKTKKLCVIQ
Chain of UniProt Q7Z4V5 (Q7Z4V5 whole entry, looked up): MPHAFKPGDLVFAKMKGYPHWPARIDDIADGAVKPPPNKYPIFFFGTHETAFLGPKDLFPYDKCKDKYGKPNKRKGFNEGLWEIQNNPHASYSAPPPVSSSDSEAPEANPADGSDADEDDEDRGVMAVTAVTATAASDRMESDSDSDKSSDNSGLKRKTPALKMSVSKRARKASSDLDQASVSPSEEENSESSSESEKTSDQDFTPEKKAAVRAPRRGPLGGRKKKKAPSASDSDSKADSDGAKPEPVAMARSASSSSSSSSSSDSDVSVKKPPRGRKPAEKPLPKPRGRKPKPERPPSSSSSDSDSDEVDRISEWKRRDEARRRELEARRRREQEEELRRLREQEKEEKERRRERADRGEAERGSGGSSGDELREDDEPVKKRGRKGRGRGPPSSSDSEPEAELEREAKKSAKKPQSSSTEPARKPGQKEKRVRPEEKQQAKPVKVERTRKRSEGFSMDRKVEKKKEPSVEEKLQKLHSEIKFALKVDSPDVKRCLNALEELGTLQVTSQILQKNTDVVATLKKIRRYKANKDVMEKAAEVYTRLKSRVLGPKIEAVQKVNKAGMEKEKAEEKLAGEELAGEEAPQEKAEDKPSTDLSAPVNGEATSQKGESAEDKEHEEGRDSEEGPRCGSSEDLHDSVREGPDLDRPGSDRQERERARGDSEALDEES
Chain of UniProt P35914 (P35914 whole entry, looked up): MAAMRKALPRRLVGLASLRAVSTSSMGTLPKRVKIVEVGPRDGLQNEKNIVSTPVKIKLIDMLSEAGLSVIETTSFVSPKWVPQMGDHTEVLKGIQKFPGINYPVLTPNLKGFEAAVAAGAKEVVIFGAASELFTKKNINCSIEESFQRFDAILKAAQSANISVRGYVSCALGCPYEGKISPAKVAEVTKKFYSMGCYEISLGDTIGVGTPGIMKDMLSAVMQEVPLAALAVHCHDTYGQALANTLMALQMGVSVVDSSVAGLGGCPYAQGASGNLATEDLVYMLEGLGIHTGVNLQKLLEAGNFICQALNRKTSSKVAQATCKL

| Target | log2 fold change (erlotinib) | log2 fold change [1] | log2 fold change [2] | log2 fold change [3] | log2 fold change [4] | log2 fold change [5] | log2 fold change [6] | log2 fold change [7] | log2 fold change [8] | log2 fold change (IRAK-1-4 Inhibitor I) | log2 fold change (ibrutinib) | log2 fold change [9] | log2 fold change (ralimetinib) | log2 fold change [10] | log2 fold change [11] | log2 fold change [12] | log2 fold change [13] | log2 fold change [14] | log2 fold change [15] | log2 fold change [16] |
| --- | --- | --- | --- | --- | --- | --- | --- | --- | --- | --- | --- | --- | --- | --- | --- | --- | --- | --- | --- | --- |
| HDGFL2 isoform 2 (UniProt Q7Z4V5) | -0.008 | -0.028 | 0.032 | -0.008 | -0.03 | 0.027 | 0.01 | 0 | 0.021 | 0 | -0.033 | -0.002 | -0.01 | -0.049 | 0.011 | -0.015 | -0.026 | 0.022 | 0.021 | -0.044 |
| HMGCL (UniProt P35914) | 0.002 | -0.089 | 0.032 | -0.016 | -0.047 | -0.005 | -0.035 | 0.005 | 0.008 | 0.024 | 0.037 | 0.008 | 0.026 | -0.016 | -0.018 | 0.001 | -0.019 | -0.009 | 0.022 | -0.014 |
| GRB10 (UniProt Q13322) | 0.027 | -0.004 | -0.06 | 0.013 | -0.03 | 0.016 | 0.019 | 0.073 | 0.054 | -0.039 | 0.015 | -0.039 | -0.006 | -0.032 | 0.014 | 0.04 | -0.015 | -0.032 | -0.006 | 0.066 |
| HAUS3 (UniProt Q68CZ6) | 0.022 | 0.01 | -0.033 | 0.016 | -0.028 | 0.004 | -0.06 | -0.045 | 0.019 | 0.025 | -0.025 | -0.021 | 0.009 | -0.019 | 0.001 | 0.022 | 0.026 | 0.014 | 0.025 | 0.025 |
| HLTF (UniProt Q14527) | 0.052 | -0.019 | 0.081 | -0.003 | -0.032 | -0.028 | 0.008 | -0.053 | 0.015 | -0.019 | 0.016 | 0.054 | 0.024 | -0.017 | -0.023 | 0.046 | 0.048 | -0.022 | 0.003 | -0.018 |
| GNL3 (UniProt Q9BVP2) | 0.004 | -0.072 | 0.002 | 0.009 | -0.062 | 0.015 | -0.011 | 0.021 | 0.014 | 0.033 | 0.023 | -0.063 | -0.026 | -0.021 | 0.05 | -0.005 | -0.073 | 0.009 | -0.007 | -0.057 |
| HDAC1 (UniProt Q13547) | 0 | -0.046 | -0.012 | 0.015 | 0.003 | -0.013 | -0.024 | -0.014 | -0.036 | -0.043 | -0.026 | -0.001 | 0.031 | 0.01 | -0.001 | 0.001 | -0.008 | -0.022 | 0.008 | 0.011 |
| INF2 (UniProt Q27J81) | 0.004 | -0.014 | -0.027 | 0.069 | 0.004 | -0.024 | -0.019 | 0.031 | 0.056 | -0.011 | 0.036 | -0.007 | 0.018 | 0.049 | -0.012 | 0.004 | 0.07 | -0.004 | -0.027 | -0.015 |
| GTF3C5 isoform 3 (UniProt Q9Y5Q8) | -0.002 | -0.042 | -0.01 | 0.007 | -0.024 | -0.019 | -0.03 | 0.072 | 0.019 | -0.015 | 0.029 | 0.034 | 0.009 | 0.005 | -0.016 | 0.025 | -0.007 | 0.015 | 0.003 | 0.008 |
| GLB1 (UniProt P16278) | 0.004 | -0.027 | 0.004 | 0.039 | -0.011 | 0.016 | -0.086 | -0.003 | 0.031 | 0.016 | 0.002 | -0.008 | -0.005 | -0.03 | 0.003 | -0.009 | -0.001 | -0.011 | 0.025 | 0.015 |
| IRF2BPL (UniProt Q9H1B7) | 0.024 | 0.102 | 0.037 | 0.022 | -0.034 | 0.002 | -0.008 | -0.002 | 0.027 | -0.027 | 0.052 | 0.004 | 0.039 | 0.026 | -0.026 | 0.02 | -0.018 | 0.045 | 0.029 | -0.038 |
| HAUS2 (UniProt Q9NVX0) | 0 | 0.045 | -0.12 | 0.116 | -0.02 | 0.03 | 0.031 | -0.015 | 0.026 | 0.003 | 0.145 | 0.1 | 0.054 | 0.058 | 0.003 | 0.026 | -0.079 | -0.017 | 0.023 | -0.021 |
| HECTD3 (UniProt Q5T447) | 0.027 | 0 | -0.005 | 0.008 | 0.022 | 0.018 | -0.008 | -0.028 | -0.026 | 0.008 | 0.054 | 0.019 | 0.037 | -0.027 | -0.022 | -0.043 | 0.022 | -0.014 | 0.002 | 0.011 |
| INTS8 (UniProt Q75QN2) | -0.002 | 0.043 | -0.051 | 0.02 | -0.048 | 0.037 | -0.004 | 0.066 | -0.035 | 0.015 | 0.024 | 0.028 | 0.058 | -0.028 | 0.009 | -0.021 | -0.179 | 0.023 | -0.033 | 0.031 |
| HADHB (UniProt P55084) | -0.108 | -0.039 | 0.367 (active) | -0.036 | -0.128 | -0.029 | 0.011 | -0.066 | 0.062 | 0.025 | 0.086 | -0.05 | 0.002 | 0.104 | -0.024 | -0.046 | 0.028 | 0.062 | -0.03 | 0.077 |
| KBTBD2 (UniProt Q8IY47) | -0.002 | 0.019 | 0.056 | 0 | 0.011 | 0.016 | -0.079 | -0.023 | 0.052 | 0.097 | -0.005 | -0.039 | -0.113 | -0.227 | 0 | 0.001 | -0.036 | 0.116 | 0 | -0.041 |

Reference: the supplement of paper PMC10849652
